Screens: PubChem, several laboratories
Sampled rows, rich in hits. Any-hit rate of the full collection: about 2%.
Beta apoptosis: beta cell apoptosis inhibition; INS-1E cytokine-induced death, ATP luminescence, 48 h; percent of positive-control rescue, neutral wells zero; protection from apoptosis, % (test concentration not listed); 300,000 tested, 0.8% active; AID 435005;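 active means Every replicate reaches about 75%, or at least half do and their mean reaches it too, limit read from the data; inconclusive means At least half of replicates reach the limit but their mean does not; inactive means Under half of replicates reach the limit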;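 further: 0% = cytokine-treated negative control wells and 100% = positive control rescue; higher means more ATP so stronger rescue from cytokine killing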
Calb FLC: affects C. albicans growth with fluconazole | C. albicans CaCi-2 (fluconazole-resistant clinical isolate) + fluconazole, Alamar Blue growth, 48 h | 300,000 tested, 0.57% active | growth inhibition, % (no concentration beside the values);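 active means growth inhibition above about 58% in most replicates, limit read from the data, passing the limit was not always enough; inconclusive means exactly half the replicates above a set limit; inactive means most replicates below a set limit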;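 further: all wells also contain fluconazole at 8 µg/ml as a sub-toxic cotreatment; 0% = median of DMSO wells and 100% = median of geldanamycin control wells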
Shn3 inh set2: reduces Shn3 3'UTR luciferase signal in osteoblasts; Clone20 osteoblast Shn3 3'UTR firefly luciferase, 24 h; inhibition, % at 12.5 µM; 360,000 tested, 0.52% active;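 active means mean inhibition of at least 75% with every replicate also reaching 75%; inconclusive means mean inhibition at least 75% but some replicate below; inactive means mean inhibition below 75%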;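 further: 0% = median of neutral control wells and 100% = pilot-screen positive control compound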
Jurkat NFkB inh: lowers PMA/ionomycin-induced NF-kB signal in Jurkat cells | PMA/ionomycin-induced NF-kB luciferase reporter, luminescence | 330,000 tested, 0.53% active | inhibition, % at 4 µM; in the data active means inhibition above about 50%
697 NFkB inh: lowers PMA/ionomycin-induced NF-kB signal in 697 B cells; 697 B-cell NF-kB luciferase reporter, 16 h; inhibition, % at 4 µM; 330,000 tested, 0.33% active; AID 435022; in the data active means inhibition above about 35%
Jurkat NFkB conf: lowers PMA/ionomycin-induced NF-kB signal in Jurkat cells; inhibition, % at 4 µM; AID 435020; 2,700 tested, 27% active; shares compounds with Jurkat NFkB inh; Jurkat NF-kB luciferase, 16 h;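 active means inhibition reaching about 45% at 4 µM in either replicate, limit read from the data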;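 further: plate controls were PMA/ionomycin stimulated DMSO wells for no effect and unstimulated DMSO wells for full effect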
Starred values were filed as active, the others as inactive; u = inconclusive; x = no result shown.

SMILES	Beta apoptosis	Calb FLC	Shn3 inh set2	Jurkat NFkB inh	697 NFkB inh	Jurkat NFkB conf
CCOc1ccccc1N1CCN(C(=O)c2cc(-c3cccnc3)nc3c(Cl)cccc23)CC1	-7.4	0.2	12.7	67.5*	-30.7	13.4
COc1ccc(/C=C2\CN(Cc3ccccc3)C/C(=C\c3ccc(OC)c(O)c3)C2=O)cc1O	103.8*	0.9	95.8*	52.6*	-65.5	9.8
O=C(Nc1nc2ccsc2c(=O)s1)c1ccc(Cl)cc1	-3.5	0.6	-31.3	-198.9	-143.5	-108.5
COC(=O)c1cc(Cl)c(NC(=O)/C=C/c2ccc(OC)cc2)cc1OC	8.0	1.7	-26.7	51.4*	-43.3	20.5
O=C(Nc1ccnn1C1CCN(Cc2c[nH]c3ccccc23)CC1)c1ccccc1	-2.9	-4.6	-6.7	4.0	6.5	x
COc1ccc(-c2csc(Nc3ccc(C)cn3)n2)cc1OC	3.2	13.2	-44.1	-14.6	-7.7	x
Cc1nn(CC(=O)NC2(C)CCS(=O)(=O)C2)c(C)c1S(=O)(=O)N(C)C (stereo unspecified)	-0.7	x	-9.6	57.3*	0.9	14.4
N#Cc1ccccc1Cn1cc(/C=N/Nc2ccc([N+](=O)[O-])cn2)c2ccccc21	9.9	-6.5	78.4	67.4*	-14.8	-5.9
CCN(CC)c1ccc(N=Nc2nn(C)c(C)c2[N+](=O)[O-])cc1	8.5	22.6	-9.8	-178.1	-189.1	-106.2
Cc1cccc(COc2ccc(/C=C3/C(=O)N(C)C(=S)N3C)cc2)c1	0.5	-6.7	1.1	-0.8	18.8	x
COCCC(=O)NC1CCCc2c1cnn2-c1cccc(C)c1C (stereo unspecified)	0.6	3.3	2.3	5.5	-5.6	x
CCN(CC)c1ccc2nc3ccccc3[n+](CC)c2c1	98.9*	90.0*	19.6	55.9*	17.8	56.5*
O=C(NCCC1=CCCCC1)c1ccc(Cl)c(S(=O)(=O)N2CCCCC2)c1	14.4	-4.5	32.9	5.6	-32.8	x
CCOC(=O)C1=CN(Cc2cccc(F)c2)S(=O)(=O)N(CC)C1c1ccc(F)c(Cl)c1 (stereo unspecified)	x	x	48.5	x	-21.5	x
CCSc1nnnn1-c1ccccc1	-4.0	u	-2.1	12.1	12.9	x
O=[N+]([O-])c1cc2c(cc1Br)-c1ccccc1C2	x	x	8.2	x	x	x
CCOc1ccccc1CNS(=O)(=O)c1ccc(-c2cnc(C3CC3)o2)cc1	x	-3.5	66.4	57.5*	-58.5	55.0*
COc1ccc(CCN2C(=O)C3C4C=CC(C3C2=O)C2C(=O)N(CCc3ccc(OC)c(OC)c3)C(=O)C42)cc1OC (stereo unspecified)	10.1	-14.9	70.8	59.1*	21.1	55.5*
CCCC(=O)N1CCC1(C)C(=O)Nc1ccc(OC)c(OC)c1 (stereo unspecified)	x	x	-4.8	x	x	x
CC(C)c1ccc(/C=N/Nc2ccc(C(=O)O)cc2)cc1	4.6	u	28.5	55.4*	-233.4	46.5
COc1ccc(N(C(=O)c2ccccc2C)S(=O)(=O)c2cccs2)cc1	13.1	3.7	-37.6	66.5*	-1.0	47.7
CCOC(=O)N1CCN(C(=O)C2CCCN(Cc3nc(-c4ccc(Cl)cc4)oc3C)C2)CC1 (stereo unspecified)	16.0	11.6	40.3	58.8*	-12.3	54.6*
COc1ccc(C2C(C(=O)c3ccco3)=C(O)C(=O)N2CC2CCCO2)cc1OC (stereo unspecified)	1.0	2.4	0.2	-5.0	-28.9	x
O=C1NC(=O)C2(CCCC2)N1	x	x	-14.9	x	x	x
CC1CCN(c2c(NCc3ccc(C(=O)N4CCc5ccccc54)cc3)c(=O)c2=O)CC1	15.8	-7.2	12.2	57.6*	-7.3	45.3
SMILES	Beta apoptosis	Calb FLC	Shn3 inh set2	Jurkat NFkB inh	697 NFkB inh	Jurkat NFkB conf
COc1cc(C(C)=O)ccc1OCC(=O)NCC(c1ccc(F)cc1)N1CCOCC1 (stereo unspecified)	-6.1	x	12.6	9.4	10.5	x
COc1ccc2[nH]c(=O)c(-c3nnn(-c4ccc(Cl)nc4)n3)cc2c1	-10.2	-6.3	-4.6	5.6	6.0	x
Clc1ccc2oc3c(Cl)ncnc3c2c1	-1.8	-2.5	-14.3	3.0	8.5	x
Cc1ccc(-c2n[nH]c(=S)n2/N=C/c2c(C)nn(-c3ccccc3)c2C)cc1	13.7	44.5	4.3	7.1	3.8	x
Cc1ccc(N(C)S(=O)(=O)c2ccc(-c3cnc(C4CC4)o3)cc2)cc1	25.1	26.2	5.0	51.9*	-4.4	52.4*
CCc1ccc(C)c(OC(=O)c2cncc(Br)c2)c1	-3.5	8.8	0.0	9.3	5.9	x
O=C(CCNC(=O)C1CCN(S(=O)(=O)c2ccccc2)CC1)Nc1ccccc1	x	-4.7	3.5	-4.4	14.6	x
CCCCNc1c(-c2ccc(SC3CCCCC3)cc2)nc2ccccn12	u	12.5	-33.8	-177.7	-36.6	-100.2
Cc1nc(-c2cc(-c3ccc(Cl)cc3)no2)cs1	5.1	-0.1	-68.7	-102.5	-154.7	x
c1ccc2c(c1)oc1c(Nc3ccc(CN4CCOCC4)cc3)ncnc12	17.1	-41.6	-5.7	-155.3	-141.3	-117.4
CC(C)c1ccc(/C=N/NC(=O)c2ccccc2Cl)cc1	21.7	-2.3	-4.3	51.8*	-104.0	9.9
COC(=O)CSc1nnc2n(-c3ccc(OC)cc3)c(=O)c3c4c(sc3n12)CCCCC4	-10.1	10.7	-35.6	11.4	28.1	x
Nc1c(Cl)cc(N=Nc2ccccc2)cc1Cl	x	x	-35.1	x	x	x
CCCc1cc(C(=O)Nc2ccc(CC)cc2)no1	-3.5	-13.9	-46.3	-176.5	-135.7	-90.5
CC1=C(/C=C/C(C)=C/C=C/C(C)=C/C(=O)Nc2ccc(O)cc2)C(C)(C)CCC1	-1.0	x	58.0	63.0*	-246.5	-9.8
Oc1c(N=NC(=S)Nc2ccccc2F)c2ccccc2n1Cc1cccc(Cl)c1	39.6	9.6	43.2	7.2	16.3	x
c1ccc(OCc2nnc(-c3ccccc3)o2)cc1	0.6	-15.2	-51.9	-58.7	-39.0	x
O=S(=O)(/C=C/c1cccc(Br)c1)N1CCOCC1	5.1	9.8	-8.7	3.5	5.6	x
CCc1ccc(NC(=O)c2cc(C(C)C)on2)cc1	-7.6	-15.3	-81.7	-215.2	-154.5	-128.2
Cc1nc(C)c(C(=O)OCC(=O)NCc2ccccc2)s1	-6.5	x	5.9	2.5	1.8	x
O=C(COc1ccccc1Cl)Nc1cccc(S(=O)(=O)NC2=NCCCCC2)c1	5.5	-5.6	12.2	20.1	24.1	x
COc1ccccc1C(=O)NC(CCSC)C(=O)NNC(=O)c1ccncc1 (stereo unspecified)	0.2	-16.0	6.5	-3.7	13.5	x
CC(=O)N1CCC(C(=O)N2CCN(S(=O)(=O)c3ccc(F)cc3)CC2)CC1	-3.5	4.1	-0.1	2.0	-13.3	x
N#CCSc1nc2c(cc1C#N)CCCC2	x	17.8	-2.9	-20.6	-5.9	x
Cc1ccsc1/C=N/NC(=O)c1cc(-c2ccncc2)nc2ccccc12	3.7	0.8	-2.3	58.2*	23.6	55.5*
Clc1cccc(-c2nnc(-c3ccccc3)o2)c1	4.7	3.6	-63.8	-183.9	-227.0	-93.4
Cc1[nH]n(-c2ccccc2)c(=O)c1/C=N/Nc1nncc(-c2ccccc2)n1	91.1*	104.5*	74.9	55.1*	-17.0	40.0
